Bioassay records from PubChem BioAssay.
Compounds with a hit are over-represented: about 10% of the library has one in this group of screens.
BAZ2B block = BAZ2B (human) inhibition; Q9UIF8; AlphaScreen BAZ2B-H3K14Ac peptide displacement; Potency, µM (highest dose often 114 µM), without a hit: at the highest dose activity change, negative = inhibition, hits mostly inhibitors; actives 4.4% (n = 360,000); further: on the % scale 0 is the no-effect control and ±100 the full control effect; nearly all actives have a fitted effect of over 60% in size
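Multi-concentration screen (max 110 uM) measuring displacement of acetylated histone H3 peptide from BAZ2B by AlphaScreen, using 50 nM protein, 50 nM peptide and 10 ug/mL streptavidin donor plus Ni-chelate acceptor beads.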
JMJD2A Tudor inh = inhibitors of human JMJD2A Tudor domain | O75164 | AlphaScreen JMJD2A-Tudor / H3K4me3 peptide binding | Potency, µM (highest dose often 114 µM), for the others: at the top dose activity change, negative = inhibition, actives largely listed as inhibitors | actives 4.4% (n = 390,000); further: on the % scale 0 is the no-effect control and ±100 the full control effect; nearly all actives have a fitted effect of over 50% in size
GLS inh = blocks human kidney-isoform glutaminase activity; O94925; GLS enzymatic activity, qHTS titration; Potency, µM (highest dose often 45.5 µM), without a hit: at the top dose activity change, negative = inhibition, most hits filed as inhibitors; actives 0.21% (n = 410,000); AID 624170; further: on the % scale 0 is the no-effect control and ±100 the full control effect
Target sequence (O94925 whole entry, looked up, canonical isoform): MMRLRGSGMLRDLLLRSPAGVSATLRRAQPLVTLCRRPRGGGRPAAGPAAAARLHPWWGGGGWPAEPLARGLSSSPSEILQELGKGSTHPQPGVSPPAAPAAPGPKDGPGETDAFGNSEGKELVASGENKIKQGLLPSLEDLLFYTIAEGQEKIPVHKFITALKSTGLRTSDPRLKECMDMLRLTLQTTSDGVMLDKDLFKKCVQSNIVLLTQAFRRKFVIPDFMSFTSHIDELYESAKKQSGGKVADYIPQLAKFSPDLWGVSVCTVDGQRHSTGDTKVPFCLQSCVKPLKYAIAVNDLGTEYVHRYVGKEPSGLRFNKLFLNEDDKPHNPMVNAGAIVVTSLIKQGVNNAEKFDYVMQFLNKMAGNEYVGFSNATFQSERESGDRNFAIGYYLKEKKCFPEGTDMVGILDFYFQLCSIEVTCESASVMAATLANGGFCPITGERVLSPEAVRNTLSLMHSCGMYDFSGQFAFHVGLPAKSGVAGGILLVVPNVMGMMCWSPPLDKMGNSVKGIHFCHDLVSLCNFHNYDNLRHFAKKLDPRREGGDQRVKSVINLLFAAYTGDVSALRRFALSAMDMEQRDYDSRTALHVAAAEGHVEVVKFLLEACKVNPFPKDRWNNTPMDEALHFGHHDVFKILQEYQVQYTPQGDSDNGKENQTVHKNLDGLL
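Human kidney-isoform GLS in 45 mM KH2PO4 pH 8.2, 0.02% Tween-20, with compound, started with 1mM L-Glutamine (added stock). Glutamate oxidase/HRP/Amplex red coupled fluorescence read at start and after 30 min at RT.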
G9a inh = inhibitors of human histone lysine methyltransferase G9a; Q96KQ7; G9a H3K9 monomethylation, AlphaScreen, 2 h; Potency, µM (titrated, usually from 102 µM), for the others: at the top dose activity, negative = inhibition, hits mostly inhibitors; actives 8.8% (n = 350,000); AID 504332; further: on the % scale 0 is the no-effect control and ±100 the full control effect; nearly all actives have a fitted effect of over 75% in size
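Step 1: enzyme (final 20 nM) with compound, 15 min RT. Step 2: substrate peptide 500 nM and SAM 20 uM, 2 h RT. Step 3: anti-H3K9me1 antibody and AlphaScreen beads, 10 min, then plate read.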
HP1b chromo inh = inhibitors of HP1-beta chromodomain binding to methylated histone tails; Potency, µM (titrated, usually from 114 µM), without a hit: top-dose activity change, negative = inhibition, usual class: inhibitors; AlphaScreen HP1-beta / biotin-H3K9me3 peptide binding; P83916; actives 0.56% (n = 390,000); further: nearly all actives have a fitted effect of over 70% in size
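Compound inhibition of the preformed complex between 50 nM HP1-beta and 50 nM biotinylated H3K9me3 peptide was read by AlphaScreen. Buffer was PBS pH 7.4 with 0.01% Tween-20. Incubations ran 30 min at room temperature, with 10 ug/mL donor/acceptor beads.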
An asterisk follows results filed as active; ? = inconclusive; . = no result shown; [ ] = remark or other dose. The call rests on the fitted dose curve; in most records, active means well fitted curve in the direction sought with a large enough effect; inconclusive means small, poorly fitted or top-dose-only effect, or another doubt; inactive means no such curve, though single readings can be large; an effect the other way counts as inactive or inconclusive. Potency means the concentration at half of the fitted maximal effect.

SMILES	BAZ2B block	JMJD2A Tudor inh	GLS inh	G9a inh	HP1b chromo inh
c1ccc(-c2nc3c4ccccc4ccn3c2CN2CCCCC2)cc1	-34.9%	-35.9%	-10.3%	-35.3%	11.2%
CC1=C(C(=O)OCc2ccccc2)C(c2ccc([N+](=O)[O-])cc2)NC(=O)N1C (stereo not given)	-29.6%	-22.9%	-7.0%	0.7%	17.7%
CS(=O)(=O)N(CC(=O)NCCc1ccccc1)C1CCCCC1	-1.6%	-2.9%	8.5%	?	23.7%
COc1ccc(NC(=O)CN(C)CC(=O)NC2CCCCC2C)cc1 (stereo not given)	9.7%	-4.5%	1.4%	28.2µM*	40.7%
O=C(NCCCc1ccccc1)C(=O)NCC1OCCN1S(=O)(=O)c1ccc(F)cc1 (stereo not given)	-24.4%	-5.5%	-10.0%	21.2%	22.1%
COc1ccc(CNC(=O)C2CCCN2)cc1OC (stereo not given)	44.7µM*	3.16µM*	-0.8%	17.8µM*	79.4µM*
Cc1ccc2sc(-c3ccc(NC(=O)/C=C\C(=O)O)cc3)nc2c1	.	-10.8%[57.1 µM]	3.9%	50.1µM*	-9.8%
COc1ccc(N2C(=O)/C(=C/N(C)C)NC2=S)cc1	-11.8%	17.8µM*	?	3.55µM*	?
C(=N\N(c1ccccc1)c1ccccc1)/c1ccc(N2CCOCC2)s1	?	?	6.3%	12.6µM*	?
CCC(C)[C@H](NC(=O)NCc1ccco1)C(=O)O (stereo not given in full)	1.7%	-19.9%	2.2%	3.2%[59 µM]	30.3%
COc1ccccc1N1CCN(CC(=O)Nc2ccc(CN3CCCCC3)cc2)CC1	50.1µM*	3.98µM*	0.0%	10µM*	?
COc1cc(/C=C(\C#N)C(=O)Nc2nnc(C(F)(F)F)s2)ccc1OCc1ccc(C(F)(F)F)cc1C(F)(F)F	.	.	.	8.44µM*	.
COC(=O)c1cc(NC(=O)c2ccccc2)c(=O)oc1C	-0.8%	-2.3%	11.9%	44.7µM*	-13.8%
COc1cccc(CN2CC(C(=O)NCc3cccc(Cl)c3)CCC2=O)c1 (stereo not given)	3.7%	-5.6%	-8.4%	.	25.9%
O=C(O)c1cccc(/C=C2/C[C@@H]3[C@@H](/C=C/[C@@H](O)C4CCCCC4)[C@H](O)C[C@@H]3O2)c1	.	.	-0.6%	.	.
O=C(O)CC(Sc1n[nH]c(=S)s1)C(=O)O (stereo not given)	79.4µM*	44.7µM*	-9.5%	.	-17.0%
COc1cccc(NC(=S)Nc2cc(C(=O)O)ccc2N2CC3CC(C2)c2cccc(=O)n2C3)c1 (stereo not given)	-21.7%	-26.1%	24.0%	39.8µM*	-12.1%
COc1ccc(/C=C(\C)C(=O)c2c(C)cc(C)[nH]c2=O)cc1	.	-2.5%	3.0%	.	18.7%
CCN(CC(=O)Nc1c(F)cccc1F)C(=O)CCC(=O)c1ccc(F)cc1	3.8%	-12.4%	11.3%	-33.3%	12.6%
CCC(C)Oc1nc2c(c(=O)n(C)c(=O)n2C)n1C (stereo not given)	-23.7%	-2.1%	-7.7%	-4.7%	16.2%
CN1C(=O)c2cccc3c(N(C)C)ccc(c23)C1=O	23.7%	19.6%	-7.7%	.	73.8%
CC(Sc1nc(NCc2ccccc2)nc(N(C)C)n1)C(=O)Nc1ccccc1 (stereo not given)	-25.5%	-12.2%	3.5%	.	47.1%
CCCCc1c(O)nc(N2CCN(Cc3ccccc3)CC2)[nH]c1=O	7.2%	-23.9%	5.2%	39.8µM*	9.8%
COc1ccc([C@H]2CC(=O)C[C@@H](CCn3cc(CCc4ccccc4)nn3)O2)cc1	.	.	-0.3%	.	.
O=C(NCC(c1cccs1)N1CCOCC1)c1cc2ccccc2o1 (stereo not given)	0.7%	-14.5%	2.5%	?	33.6%
SMILES	BAZ2B block	JMJD2A Tudor inh	GLS inh	G9a inh	HP1b chromo inh
COc1ccc(Cn2c(CCC(=O)NCc3ccco3)nc3cccnc32)cc1	-27.7%	-13.7%	1.4%	-0.5%[59 µM]	35.8%
S=c1[nH]nc(-c2ccccc2Cl)n1/N=C/C=C/c1ccco1	?	15.8µM*	-15.4%	1.12µM*	-25.2%
Cc1cc(C)nc(NC(=O)/C=C/c2ccccc2Cl)c1	-0.8%	-9.0%	8.7%	8.5%[59 µM]	44.9%
CCCCn1c(N)c(N(CC(C)C)C(=O)CSc2nnc(C)n2-c2ccc(OC)cc2)c(=O)[nH]c1=O	11.2%	-20.3%	4.7%	25.9%[0.501 µM]	26.4%
Cc1cc(Nc2ccc(F)cc2)n2nc(C)nc2n1	-24.0%	-12.9%	5.1%	-45.5%	26.3%
CCN1CCN(c2ccc(S(=O)(=O)N3CCCCC3)cc2NC(=O)/C=C/c2ccc(OC(F)F)cc2)CC1	4.3%	-33.8%	4.7%	14.1µM*	-14.6%
Cc1cccc(OC(=O)c2snnc2C)c1	17.2%	14.6%	-2.0%	?	44.5%
O=C(Nc1cccc(-c2cnc3ccccc3n2)c1)c1ccc(Cl)cc1	3.7%	-16.3%	5.4%	.	62.7%
C[N+]1(C2CCC3CCC2C3O)CCCC1 (stereo not given)	50.1µM*	4.1%	0.4%	11.2µM*	27.2%
NC(=O)C1CCN(c2oc(-c3cccs3)nc2S(=O)(=O)c2ccc(Br)cc2)CC1	.	?	-21.8%	.	?
COC(=O)C(C)Sc1n[nH]c(=S)s1 (stereo not given)	?	39.8µM*	9.3%	6.31µM*	?
O=C(O)/C=C/C(=O)Nc1ccc(OCc2ccccc2)cc1	-28.3%	-17.7%	5.4%	56.2µM*	51.1%
CCN(C(=O)COC(=O)CCCN1C(=O)c2cccc3cccc(c23)C1=O)C1CCS(=O)(=O)C1 (stereo not given)	8.9%	-14.5%	2.2%	-3.1%	18.2%
CCc1ccc(-c2cc(C)no2)cc1S(=O)(=O)N1CCN(c2ccccc2F)CC1	-3.5%	-9.0%	-5.3%	6.7%	19.8%
c1ccc2c(c1)ncn2CCOCCOCCn1cnc2ccccc21	70.8µM*	-18.0%	21.8%	?	25.1%
O=C(O)c1cccc(N2C(=O)c3ccc4c5c(ccc(c35)C2=O)C(=O)N(c2cccc(C(=O)O)c2)C4=O)c1	?	-28.2%	0.1%	12.6%[12.7 µM]	0.9%
COc1cc2[nH]c(=O)n(CCCC(=O)N3CC=C(c4ccccc4)CC3)c(=O)c2cc1OC	-5.3%	-18.9%[57.1 µM]	-8.8%	?	0.6%
O=C(O)c1cccc(NC(=S)N/N=C/c2ccccn2)c1	3.55µM*	25.1µM*	21.8%	50.1µM*	13.5%
CCOC(=O)c1c[nH]n(-c2ccccc2)c1=O	-6.4%	-7.7%	20.9%	-35.9%	31.3%
NC(=O)N/N=C/c1sc(N2CCCCC2)nc1-c1cccs1	.	?	17.6%	.	?
CCc1n[nH]c(=S)n1/N=C/c1cc(Br)c(O)c(OC)c1	-18.4%	5.62µM*	4.5%	7.94µM*	28.9%
COc1ccc(O[C@H]2C=C[C@@H](c3ccccc3)O[C@@H]2CO/N=C(\C)CCC(=O)OC[C@H]2O[C@H](c3ccccc3)C=C[C@@H]2Oc2ccc(OC)cc2)cc1	?	.	.	44.7µM*	.
COc1ccccc1/C=N/n1c(N)c(C(=O)NC2CCCCC2)c2nc3ccccc3nc21	10.1%	15.0%	2.2%	16.8%[59 µM]	76.6%
COc1cc(C2Nc3cccc4cccc(c34)N2)ccc1O	?	50.1µM*	11.2µM*	8.91µM*	?
